In test [1] the target is Sphingosine kinase 1 (Homo sapiens) (UniProt Q9NYA1). The following applies: at 1 µM.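 Further: mean SPHK1 inhibition value reported from the GSK PKIS kinase panel screen.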
For test [2], the target named is T1, Sphingosine kinase 2 (Homo sapiens) (UniProt Q9NRA0).
T1 sequence (whole entry): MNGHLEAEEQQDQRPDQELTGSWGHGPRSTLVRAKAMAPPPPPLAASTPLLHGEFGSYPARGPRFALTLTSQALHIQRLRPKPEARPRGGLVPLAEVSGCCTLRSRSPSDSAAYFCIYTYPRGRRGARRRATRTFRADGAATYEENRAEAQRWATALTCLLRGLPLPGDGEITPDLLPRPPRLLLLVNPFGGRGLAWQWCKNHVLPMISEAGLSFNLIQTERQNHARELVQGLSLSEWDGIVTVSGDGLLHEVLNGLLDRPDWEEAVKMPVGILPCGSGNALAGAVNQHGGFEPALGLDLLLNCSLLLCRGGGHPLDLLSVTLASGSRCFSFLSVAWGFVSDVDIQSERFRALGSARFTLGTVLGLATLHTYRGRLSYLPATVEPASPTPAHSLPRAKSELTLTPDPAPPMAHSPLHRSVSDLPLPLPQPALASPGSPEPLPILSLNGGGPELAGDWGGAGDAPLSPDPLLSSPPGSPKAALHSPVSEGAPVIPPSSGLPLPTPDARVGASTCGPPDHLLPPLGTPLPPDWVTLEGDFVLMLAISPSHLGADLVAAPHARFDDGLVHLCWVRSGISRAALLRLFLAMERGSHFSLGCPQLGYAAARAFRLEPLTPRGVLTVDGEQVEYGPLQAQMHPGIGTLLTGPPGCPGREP
The following applies: at 0.1 µM.

The target of test [3] is T1, Sphingosine kinase 2 (Homo sapiens). The following applies: at 1 µM.
The target of test [4] is Casein kinase II subunit alpha (Homo sapiens) (UniProt P68400). To be noted: at 0.1 µM.
Sequence of Casein kinase II subunit alpha (Homo sapiens) (P68400 whole entry, looked up): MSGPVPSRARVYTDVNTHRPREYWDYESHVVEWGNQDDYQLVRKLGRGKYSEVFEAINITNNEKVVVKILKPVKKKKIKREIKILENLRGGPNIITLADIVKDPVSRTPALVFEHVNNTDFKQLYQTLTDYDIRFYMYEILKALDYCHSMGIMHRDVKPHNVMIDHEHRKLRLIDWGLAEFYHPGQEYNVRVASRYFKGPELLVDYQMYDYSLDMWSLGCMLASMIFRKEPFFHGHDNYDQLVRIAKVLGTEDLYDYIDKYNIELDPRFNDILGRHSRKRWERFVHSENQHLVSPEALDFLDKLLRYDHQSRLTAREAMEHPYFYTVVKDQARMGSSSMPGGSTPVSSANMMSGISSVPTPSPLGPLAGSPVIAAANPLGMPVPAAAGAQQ
Test [5] has the same target. To be noted: at 1 µM.
The target of test [6] is T2, Inhibitor of nuclear factor kappa-B kinase subunit alpha (Homo sapiens) (UniProt O15111).
T2 sequence (whole entry): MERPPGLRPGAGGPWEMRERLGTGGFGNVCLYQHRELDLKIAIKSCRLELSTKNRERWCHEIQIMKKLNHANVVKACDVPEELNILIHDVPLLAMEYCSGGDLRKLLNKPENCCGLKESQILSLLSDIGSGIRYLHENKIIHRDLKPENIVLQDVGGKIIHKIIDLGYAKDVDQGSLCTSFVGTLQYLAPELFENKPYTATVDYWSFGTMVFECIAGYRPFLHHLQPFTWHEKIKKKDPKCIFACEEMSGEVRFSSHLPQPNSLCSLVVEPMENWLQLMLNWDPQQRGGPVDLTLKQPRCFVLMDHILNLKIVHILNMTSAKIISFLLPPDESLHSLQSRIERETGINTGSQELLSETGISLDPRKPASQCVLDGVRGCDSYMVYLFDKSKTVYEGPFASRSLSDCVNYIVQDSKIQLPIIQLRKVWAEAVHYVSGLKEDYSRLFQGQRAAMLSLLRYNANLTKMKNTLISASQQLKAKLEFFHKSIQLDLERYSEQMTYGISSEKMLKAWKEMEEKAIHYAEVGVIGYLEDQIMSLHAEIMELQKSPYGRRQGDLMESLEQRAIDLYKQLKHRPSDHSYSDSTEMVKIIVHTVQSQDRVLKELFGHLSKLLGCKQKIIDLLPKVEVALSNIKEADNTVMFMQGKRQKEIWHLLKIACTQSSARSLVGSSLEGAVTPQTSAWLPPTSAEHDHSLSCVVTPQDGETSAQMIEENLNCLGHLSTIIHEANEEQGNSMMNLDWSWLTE
To be noted: at 0.1 µM.

For test [7], the target named is T2, Inhibitor of nuclear factor kappa-B kinase subunit alpha (Homo sapiens). The following applies: at 1 µM.
For test [8], the target named is T3, Inhibitor of nuclear factor kappa-B kinase subunit beta (Homo sapiens) (UniProt O14920).
T3 sequence (whole entry): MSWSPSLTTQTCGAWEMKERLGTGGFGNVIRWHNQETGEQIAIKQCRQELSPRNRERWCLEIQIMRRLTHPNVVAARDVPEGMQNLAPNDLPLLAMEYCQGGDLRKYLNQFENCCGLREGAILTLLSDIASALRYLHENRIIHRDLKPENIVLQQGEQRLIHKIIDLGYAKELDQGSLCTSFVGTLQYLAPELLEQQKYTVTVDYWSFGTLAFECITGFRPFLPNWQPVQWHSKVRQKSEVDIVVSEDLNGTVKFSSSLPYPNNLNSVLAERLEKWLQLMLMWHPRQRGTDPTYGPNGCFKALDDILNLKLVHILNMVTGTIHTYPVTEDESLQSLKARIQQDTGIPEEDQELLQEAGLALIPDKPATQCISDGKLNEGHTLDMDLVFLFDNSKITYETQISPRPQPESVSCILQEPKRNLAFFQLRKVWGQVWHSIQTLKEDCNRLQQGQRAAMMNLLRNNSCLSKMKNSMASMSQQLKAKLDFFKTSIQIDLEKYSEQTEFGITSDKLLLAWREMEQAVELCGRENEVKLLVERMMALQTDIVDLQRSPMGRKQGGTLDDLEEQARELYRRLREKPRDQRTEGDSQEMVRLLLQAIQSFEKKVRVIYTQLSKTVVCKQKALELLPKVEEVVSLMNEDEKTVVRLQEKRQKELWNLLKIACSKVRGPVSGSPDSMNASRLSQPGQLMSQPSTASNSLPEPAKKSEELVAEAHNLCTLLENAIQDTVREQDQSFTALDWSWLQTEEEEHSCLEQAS
To be noted: at 0.1 µM.

The target of test [9] is T3, Inhibitor of nuclear factor kappa-B kinase subunit beta (Homo sapiens). To be noted: at 1 µM.
Test [10] concerns the target T4, Inhibitor of nuclear factor kappa-B kinase subunit epsilon (Homo sapiens) (UniProt Q14164).
T4 sequence (whole entry): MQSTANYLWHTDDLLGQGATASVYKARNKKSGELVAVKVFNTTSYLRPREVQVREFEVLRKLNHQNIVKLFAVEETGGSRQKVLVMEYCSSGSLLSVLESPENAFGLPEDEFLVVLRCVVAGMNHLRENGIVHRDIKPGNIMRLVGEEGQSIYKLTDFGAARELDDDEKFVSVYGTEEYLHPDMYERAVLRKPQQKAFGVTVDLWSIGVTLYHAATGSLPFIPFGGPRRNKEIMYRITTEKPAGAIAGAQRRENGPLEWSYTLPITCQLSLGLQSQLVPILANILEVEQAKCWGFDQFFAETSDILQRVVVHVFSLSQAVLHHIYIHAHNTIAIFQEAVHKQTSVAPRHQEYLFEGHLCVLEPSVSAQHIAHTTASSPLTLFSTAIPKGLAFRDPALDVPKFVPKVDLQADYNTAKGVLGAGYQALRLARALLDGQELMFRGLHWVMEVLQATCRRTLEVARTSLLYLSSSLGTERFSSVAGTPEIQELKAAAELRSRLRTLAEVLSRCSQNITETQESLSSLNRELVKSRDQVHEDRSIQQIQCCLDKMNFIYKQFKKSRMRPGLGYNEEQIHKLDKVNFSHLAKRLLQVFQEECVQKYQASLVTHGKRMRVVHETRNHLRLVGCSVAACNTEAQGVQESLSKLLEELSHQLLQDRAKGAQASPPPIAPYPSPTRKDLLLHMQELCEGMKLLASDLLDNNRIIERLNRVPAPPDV
To be noted: at 0.1 µM.

Test [11] concerns the target T4, Inhibitor of nuclear factor kappa-B kinase subunit epsilon (Homo sapiens). To be noted: at 1 µM.
The target of test [12] is T5, Serine/threonine-protein kinase Nek1 (Homo sapiens) (UniProt Q96PY6).
T5 sequence (whole entry): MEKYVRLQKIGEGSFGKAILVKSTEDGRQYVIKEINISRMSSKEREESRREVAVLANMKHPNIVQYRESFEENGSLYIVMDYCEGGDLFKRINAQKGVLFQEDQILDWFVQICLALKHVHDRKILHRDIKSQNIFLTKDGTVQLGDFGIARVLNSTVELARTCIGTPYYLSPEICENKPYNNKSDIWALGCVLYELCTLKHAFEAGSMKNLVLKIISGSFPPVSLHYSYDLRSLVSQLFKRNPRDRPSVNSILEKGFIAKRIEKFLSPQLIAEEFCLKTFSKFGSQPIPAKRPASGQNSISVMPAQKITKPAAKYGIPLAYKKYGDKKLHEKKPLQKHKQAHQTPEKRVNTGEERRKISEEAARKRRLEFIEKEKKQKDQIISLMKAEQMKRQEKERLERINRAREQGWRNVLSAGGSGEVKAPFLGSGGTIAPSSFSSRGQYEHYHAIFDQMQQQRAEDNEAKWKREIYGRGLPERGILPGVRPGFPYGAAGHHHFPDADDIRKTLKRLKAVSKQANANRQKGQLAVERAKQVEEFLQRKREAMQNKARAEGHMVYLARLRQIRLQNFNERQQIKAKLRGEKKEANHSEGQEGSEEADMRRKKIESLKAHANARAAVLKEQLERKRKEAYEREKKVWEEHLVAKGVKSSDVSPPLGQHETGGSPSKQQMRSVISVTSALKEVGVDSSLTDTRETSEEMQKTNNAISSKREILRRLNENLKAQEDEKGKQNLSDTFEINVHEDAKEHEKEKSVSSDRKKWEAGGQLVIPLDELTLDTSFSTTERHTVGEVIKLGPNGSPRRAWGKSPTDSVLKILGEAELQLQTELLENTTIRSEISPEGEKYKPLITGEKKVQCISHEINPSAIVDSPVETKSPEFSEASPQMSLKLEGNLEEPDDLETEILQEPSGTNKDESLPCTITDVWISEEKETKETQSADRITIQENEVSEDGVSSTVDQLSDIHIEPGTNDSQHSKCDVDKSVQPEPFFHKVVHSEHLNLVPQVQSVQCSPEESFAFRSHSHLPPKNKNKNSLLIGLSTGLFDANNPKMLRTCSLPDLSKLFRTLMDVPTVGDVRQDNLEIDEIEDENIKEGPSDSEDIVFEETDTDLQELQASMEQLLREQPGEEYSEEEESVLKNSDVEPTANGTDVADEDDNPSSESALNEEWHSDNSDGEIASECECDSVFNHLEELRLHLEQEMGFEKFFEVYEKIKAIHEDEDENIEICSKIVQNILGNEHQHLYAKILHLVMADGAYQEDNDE
To be noted: at 0.1 µM.

The target of test [13] is T5, Serine/threonine-protein kinase Nek1 (Homo sapiens). The following applies: at 1 µM.
Test [14] deals with T6, Serine/threonine-protein kinase Nek2 (Homo sapiens) (UniProt P51955).
T6 sequence (whole entry): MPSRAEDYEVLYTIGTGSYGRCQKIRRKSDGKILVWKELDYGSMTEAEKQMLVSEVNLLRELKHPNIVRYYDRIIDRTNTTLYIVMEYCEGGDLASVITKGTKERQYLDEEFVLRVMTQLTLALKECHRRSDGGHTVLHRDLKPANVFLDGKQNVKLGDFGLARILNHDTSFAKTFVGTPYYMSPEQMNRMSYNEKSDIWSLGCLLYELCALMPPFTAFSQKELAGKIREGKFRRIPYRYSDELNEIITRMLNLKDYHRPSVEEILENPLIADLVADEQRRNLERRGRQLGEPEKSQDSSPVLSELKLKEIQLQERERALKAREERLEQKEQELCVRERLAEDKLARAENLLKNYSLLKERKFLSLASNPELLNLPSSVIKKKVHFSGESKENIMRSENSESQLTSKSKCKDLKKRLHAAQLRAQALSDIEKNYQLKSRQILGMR
To be noted: at 0.1 µM.

In test [15] the target is T6, Serine/threonine-protein kinase Nek2 (Homo sapiens). To be noted: at 1 µM.
The target in test [16] is Serine/threonine-protein kinase Nek6 (Homo sapiens) (UniProt Q9HC98). To be noted: at 0.1 µM.
Sequence of Serine/threonine-protein kinase Nek6 (Homo sapiens) (Q9HC98 whole entry): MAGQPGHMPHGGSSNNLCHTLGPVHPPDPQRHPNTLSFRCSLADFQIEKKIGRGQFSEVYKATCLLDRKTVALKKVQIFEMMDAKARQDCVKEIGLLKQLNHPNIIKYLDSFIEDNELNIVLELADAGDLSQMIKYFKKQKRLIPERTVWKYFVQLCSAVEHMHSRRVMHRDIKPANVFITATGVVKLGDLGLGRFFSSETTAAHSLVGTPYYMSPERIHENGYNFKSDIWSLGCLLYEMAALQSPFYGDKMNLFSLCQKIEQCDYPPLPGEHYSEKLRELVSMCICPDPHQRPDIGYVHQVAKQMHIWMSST
Test [17] has the same target. To be noted: at 1 µM.
Test [18] deals with Serine/threonine-protein kinase Nek7 (Homo sapiens) (UniProt Q8TDX7). To be noted: at 0.1 µM.
Sequence of Serine/threonine-protein kinase Nek7 (Homo sapiens) (Q8TDX7 whole entry, looked up): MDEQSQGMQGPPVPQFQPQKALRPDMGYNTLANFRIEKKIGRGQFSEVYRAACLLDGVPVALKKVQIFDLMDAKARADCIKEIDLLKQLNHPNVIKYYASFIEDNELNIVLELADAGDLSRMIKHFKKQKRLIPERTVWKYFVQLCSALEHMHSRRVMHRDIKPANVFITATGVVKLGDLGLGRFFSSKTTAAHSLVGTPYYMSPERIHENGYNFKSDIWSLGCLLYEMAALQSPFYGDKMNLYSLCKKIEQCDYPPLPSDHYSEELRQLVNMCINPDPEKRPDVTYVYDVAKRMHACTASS
The target is the same in test [19]. The following applies: at 1 µM.
In test [20] the target is T7, Serine/threonine-protein kinase Nek9 (Homo sapiens) (UniProt Q8TD19).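 Further: reported value is the mean percent inhibition of NEK9.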
T7 sequence (whole entry): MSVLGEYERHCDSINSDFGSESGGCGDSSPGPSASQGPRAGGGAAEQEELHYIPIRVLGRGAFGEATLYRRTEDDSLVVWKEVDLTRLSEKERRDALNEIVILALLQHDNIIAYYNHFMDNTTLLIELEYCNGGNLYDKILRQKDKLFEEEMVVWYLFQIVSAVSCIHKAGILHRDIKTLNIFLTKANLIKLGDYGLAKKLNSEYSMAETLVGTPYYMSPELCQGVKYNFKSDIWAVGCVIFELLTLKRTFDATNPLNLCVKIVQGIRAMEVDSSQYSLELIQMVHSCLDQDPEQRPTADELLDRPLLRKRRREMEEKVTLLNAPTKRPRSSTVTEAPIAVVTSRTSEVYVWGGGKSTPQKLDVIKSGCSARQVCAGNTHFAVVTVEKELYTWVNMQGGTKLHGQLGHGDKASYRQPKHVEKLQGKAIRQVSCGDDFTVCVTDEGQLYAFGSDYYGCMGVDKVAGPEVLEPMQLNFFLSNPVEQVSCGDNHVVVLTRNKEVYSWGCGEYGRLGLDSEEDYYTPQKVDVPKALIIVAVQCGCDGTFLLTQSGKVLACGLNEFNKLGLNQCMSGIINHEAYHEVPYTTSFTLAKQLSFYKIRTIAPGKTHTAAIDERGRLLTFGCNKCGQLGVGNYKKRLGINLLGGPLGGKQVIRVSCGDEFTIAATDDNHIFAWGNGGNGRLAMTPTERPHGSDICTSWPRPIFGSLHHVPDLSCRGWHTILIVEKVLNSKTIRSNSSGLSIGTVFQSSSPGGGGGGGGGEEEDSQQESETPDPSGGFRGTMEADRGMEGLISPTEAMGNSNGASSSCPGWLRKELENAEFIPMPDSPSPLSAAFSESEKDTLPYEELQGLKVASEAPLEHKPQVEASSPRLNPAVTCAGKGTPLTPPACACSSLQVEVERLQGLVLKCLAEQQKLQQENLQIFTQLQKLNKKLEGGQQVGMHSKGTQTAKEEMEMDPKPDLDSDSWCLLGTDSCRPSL
To be noted: at 0.1 µM.

Sequence of Sphingosine kinase 1 (Homo sapiens) (Q9NYA1 whole entry): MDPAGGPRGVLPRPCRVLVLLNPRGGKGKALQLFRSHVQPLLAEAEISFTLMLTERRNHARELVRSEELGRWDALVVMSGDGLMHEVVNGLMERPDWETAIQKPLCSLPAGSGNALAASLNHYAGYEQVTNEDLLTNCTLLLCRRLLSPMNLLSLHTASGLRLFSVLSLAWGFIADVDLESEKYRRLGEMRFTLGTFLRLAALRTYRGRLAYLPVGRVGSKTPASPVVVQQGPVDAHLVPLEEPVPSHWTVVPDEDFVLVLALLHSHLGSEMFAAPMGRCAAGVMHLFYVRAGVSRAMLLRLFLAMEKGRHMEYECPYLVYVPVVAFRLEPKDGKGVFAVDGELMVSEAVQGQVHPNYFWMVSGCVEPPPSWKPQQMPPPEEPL

As usually defined, the inhibition is the change of the read-out against control, counted positive when it falls. As to `COc1cc(N2CCN(C(C)C)CC2)ccc1Nc1nc(Nc2ccc(F)cc2C(N)=O)c2cc[nH]c2n1`, the inhibition in test [1] is 0.04%; in test [2], -0.73%; in test [3] it was -1.03%; in [4], 15.7%; in test [5], 54.7%; in test [6] it was 0.45%. Besides, the inhibition in test [7] was -0.19%; in test [8] it was 2.59%; in [9] it was 3.32%; in [10], 0.77%; in [11], 4.36%; in [12] it was 3.16%. Besides, the inhibition in [13] stood at 11.2%; in test [14] it was 3.34%; in [15] it was 2.89%; in [16], 2.32%; in test [17] it was 5.57%; in test [18], 2.07%. Also, the inhibition in test [19] amounted to 7.1%; in test [20] it was 4.13%.

For the origin of these results see ChEMBL document CHEMBL1961873, “Compounds: GSK PKIS; Assays: Nanosyn kinase panel” (2012).
